From PubChem BioAssay
The source made the active and inactive calls.

Legend:
[1] = compound effects on differentiated 3T3-L1 adipocyte viability – cell-based, 3T3-L1 adipocytes, calcein-AM fluorescence, 48 h, basal, profiling panel (AID 1163); conditions: 3T3-L1 adipocytes viability, higher = more signal
[2] = compound effects on hepatocellular carcinoma cell viability – HepG2, calcein-AM fluorescence, 48 h, basal, profiling panel (AID 1164); conditions: higher = more signal
[3] = compound effects on multiple myeloma cell viability – MM1S, calcein-AM fluorescence, 48 h, basal, profiling panel (AID 1165); conditions: higher = more signal
[4] = calcein-AM signal in unstimulated myeloma cells – cell-based, calcein-AM fluorescence, 48 h, PK04 Diversity Set, profiling panel (AID 1166); conditions: RPMI8226 myeloma viability, higher = more signal;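 note: cells grown under basal conditions without added stimulus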
[5] = JC-1 mitochondrial signal, unstimulated HepG2 cells – cell-based, JC-1 fluorescence, 24 h, 100 nL compound, profiling panel (AID 1167); conditions: HepG2 mitochondrial potential, higher = more signal
[6] = JC-1 mitochondrial signal, unstimulated adipocytes – cell-based, JC-1 fluorescence, 3T3-L1 adipocytes, 24 h, 100 nL compound, profiling panel (AID 1168); conditions: JC-1 mitochondrial fluorescence, higher = more signal, called active from +8 up or from −8 down
[7] = JC-1 mitochondrial signal, unstimulated myeloma cells – cell-based, JC-1 fluorescence, RPMI8226, 24 h, 100 nL compound, profiling panel (AID 1169); conditions: JC-1 mitochondrial potential fluorescence, higher = more signal
[8] = JC-1 mitochondrial signal, unstimulated MM1S myeloma – cell-based, JC-1 fluorescence, 24 h, 100 nL compound, profiling panel (AID 1170); conditions: MM1S mitochondrial potential, higher = more signal
[9] = resazurin metabolic signal in A549 cells – cell-based, resazurin fluorescence, 24 h, PK04 Diversity Set, profiling panel (AID 1171); conditions: A549 viability, higher = more signal, called active from +8 up or from −8 down
[10] = resazurin metabolic signal in HepG2 cells – cell-based, resazurin fluorescence, 24 h, PK04 Diversity Set, profiling panel (AID 1172); conditions: HepG2 viability, higher = more signal
[11] = budding yeast growth changes without added modifier – OD600, strain BY4716, 24 h, basal condition, primary screen (AID 1173); conditions: S. cerevisiae BY4716 growth, OD600, 24 h; higher = more signal, called active from +8 up or from −8 down
[12] = viability profiling in MM1S myeloma cells – cell-based, resazurin fluorescence, basal, 24 h, PK04 Diversity Set, profiling panel (AID 1174); conditions: higher = more signal, called active from +8 up or from −8 down
[13] = target: Dihydroorotate dehydrogenase (quinone), mitochondrial (Plasmodium falciparum (isolate 3D7)) (UniProt Q08210); assay: inhibition of P. falciparum DHODH – biochemical, C-terminal His tag, absorbance 600 nm, primary screen (AID 1175); conditions: PfDHODH enzyme, DCIP absorbance 600 nm; higher = more signal, called active from +8 up or from −8 down;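 note: recombinant parasite enzyme with a five histidine tag at its C terminus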
Chain of Dihydroorotate dehydrogenase (quinone), mitochondrial (Plasmodium falciparum (isolate 3D7)) (Q08210 whole entry, looked up): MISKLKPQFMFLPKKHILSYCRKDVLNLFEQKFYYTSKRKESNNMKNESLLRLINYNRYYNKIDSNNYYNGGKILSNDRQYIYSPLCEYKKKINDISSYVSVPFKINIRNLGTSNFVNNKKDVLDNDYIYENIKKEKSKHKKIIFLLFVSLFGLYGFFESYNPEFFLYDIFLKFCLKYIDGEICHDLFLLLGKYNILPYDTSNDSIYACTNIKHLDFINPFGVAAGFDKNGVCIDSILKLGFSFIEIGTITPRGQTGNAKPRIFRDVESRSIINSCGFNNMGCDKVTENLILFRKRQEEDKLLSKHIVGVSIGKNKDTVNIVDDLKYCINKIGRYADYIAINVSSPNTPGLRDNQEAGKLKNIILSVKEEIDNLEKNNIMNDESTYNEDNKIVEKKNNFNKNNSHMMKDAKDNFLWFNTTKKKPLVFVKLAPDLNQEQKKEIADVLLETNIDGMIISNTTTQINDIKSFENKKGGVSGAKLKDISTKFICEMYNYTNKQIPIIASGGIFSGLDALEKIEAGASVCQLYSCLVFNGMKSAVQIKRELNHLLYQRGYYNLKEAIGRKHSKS

[14] = growth modulation of vineyard yeast isolate – strain RM11-1a, OD600, basal, 24 h, primary screen (AID 1177);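 note: cultures grown under basal conditions with no added stressor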; conditions: S. cerevisiae RM11-1a growth, OD600, 24 h; higher = more signal, called active from +8 up or from −8 down
[15] = growth of efflux-deficient E. coli DRC39 – strain DRC39, OD650, 24 h, E. coli filamentation inducers, primary screen (AID 1178);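 note: growth measured as culture turbidity by optical density at 650 nm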; conditions: E. coli DRC39 acrAB, higher = more signal, called active from +8 up or from −8 down
[16] = growth of efflux-deficient E. coli DRC39 – strain DRC39, OD650, 48 h, E. coli filamentation inducers, primary screen (AID 1179);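 note: screen aims at cell division blockers that make cells filament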; conditions: E. coli DRC39 delta-acrAB growth, higher = more signal, called active from +8 up or from −8 down
[17] = viability profiling in RPMI8226 myeloma cells – cell-based, resazurin fluorescence, basal, 24 h, PK04 Diversity Set, profiling panel (AID 1180); conditions: higher = more signal;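 note: RPMI8826 multiple myeloma cell line at 5000 cells per well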
[18] = target: E3 ubiquitin-protein ligase XIAP (Homo sapiens) (UniProt P98170); assay: small molecules binding XIAP protein – biophysical, small-molecule microarray, fluorescence 635 nm, primary screen (AID 1181); conditions: higher = more signal;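 note: score merges 667 nm emission and signal to noise over triplicate slides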
Chain of E3 ubiquitin-protein ligase XIAP (Homo sapiens) (P98170 whole entry, looked up, the tested form may be a part): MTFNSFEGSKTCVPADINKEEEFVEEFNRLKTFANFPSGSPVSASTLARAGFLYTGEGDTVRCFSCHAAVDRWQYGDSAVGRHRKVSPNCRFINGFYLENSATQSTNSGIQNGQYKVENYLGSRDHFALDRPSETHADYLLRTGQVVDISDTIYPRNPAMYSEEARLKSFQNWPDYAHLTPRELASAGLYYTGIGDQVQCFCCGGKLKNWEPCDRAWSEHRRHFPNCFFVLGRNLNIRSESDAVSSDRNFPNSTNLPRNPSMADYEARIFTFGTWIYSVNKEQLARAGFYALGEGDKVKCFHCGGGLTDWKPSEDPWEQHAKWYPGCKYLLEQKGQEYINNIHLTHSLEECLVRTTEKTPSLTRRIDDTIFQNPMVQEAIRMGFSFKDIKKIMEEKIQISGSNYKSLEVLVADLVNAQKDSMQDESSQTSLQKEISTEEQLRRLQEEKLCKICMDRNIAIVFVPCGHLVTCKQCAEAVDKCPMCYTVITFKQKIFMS

[19] = test system: XIP peptide (Xip251-270) binding; assay: XIP fragment 251-270 binding compounds – biochemical, small-molecule microarray, fluorescence 635/667 nm, 0.1 µg/mL protein, primary screen (AID 1182); conditions: fluorescent protein binding, 635 nm, higher = more signal, called active from +8 up or from −8 down
XIP peptide (Xip251-270) = assay: compounds binding XIP fragment 251-270 – biochemical, small-molecule microarray, fluorescence 635/667 nm, 0.5 µg/mL protein, primary screen (AID 1183); conditions: fluorescence 635 nm, higher = more signal

Compound | z-score [1] | z-score [2] | z-score [3] | z-score [4] | z-score [5] | z-score [6] | z-score [7] | z-score [8] | z-score [9] | z-score [10] | z-score [11] | z-score [12] | composite z-score [13] | z-score [14] | z-score [15] | z-score [16] | z-score [17] | composite z-score [18] | composite z-score [19] | composite z-score (XIP peptide (Xip251-270))
COCCCNC(=O)[C@@]1(Cc2ccccc2CN=[N+]=[N-])COC(c2ccc(OCCCO)cc2)=N1 | 1.08 | 0.501 | -2.46 | -0.77 | 0.287 | 1.33 (inactive) | -0.724 | -0.376 | 0.616 (inactive) | 1.8 | -1.66 (inactive) | 0.0645 (inactive) | -0.49 (inactive) | 0.493 (inactive) | 2 (inactive) | 1.61 (inactive) | 0.693 | -0.0525 | 1.94 (inactive) | 0.866
O=C1c2ccccc2[C@@]2(Cc3ccccc3N(CC(F)(F)F)C2=O)[C@H](c2ccc(CO)cc2)N1Cc1ccccc1C(F)(F)F | 0.559 | -0.167 | 0.733 | -1.08 | 0.288 | 1.05 (inactive) | 0.753 | 0.197 | -0.203 (inactive) | 0.528 | -0.829 (inactive) | 1.02 (inactive) | -3.56 (inactive) | -0.49 (inactive) | -0.136 (inactive) | -0.344 (inactive) | 1.05 | -0.0446 | -0.765 (inactive) | -1.23
C=CCN1C(=O)[C@@]2(O[C@@H](CCO)[C@H]([Si](C)(C)c3ccc(OC)cc3)[C@H]2C)c2cc(N3C(=O)c4cccc5cccc3c45)ccc21 | -1.3 | -4.72 | -2.92 | -4.4 | -2.34 | 2.26 (inactive) | -1.01 | -2.09 | -4.58 (inactive) | -6.14 | 0.275 (inactive) | -8.59 (active) | 0.901 (inactive) | 5.51 (inactive) | 2.57 (inactive) | 2.05 (inactive) | -6.03 | 0.0411 | 0.777 (inactive) | 0.714
O=C(NCc1ccccc1)[C@@H]1c2ccccc2C(=O)N(Cc2ccccc2Cl)[C@H]1c1ccc(CO)cc1 | 1.23 | -0.005 | 0.138 | -0.256 | 1.99 | -0.0174 (inactive) | -0.939 | -0.0877 | 1.39 (inactive) | 0.714 | -1.18 (inactive) | 0.687 (inactive) | -1.17 (inactive) | -1.44 (inactive) | 0.392 (inactive) | 0.123 (inactive) | 1.63 | 0.0115 | 0.188 (inactive) | 0.819
C=CCNC(=O)[C@H]1[C@@H]2C(=O)O[C@@H](c3ccccc3)[C@@H](c3ccccc3)N2[C@@H](c2ccc(OCCO)cc2)[C@]12C(=O)Nc1ccc(C#CCCO)cc12 | 2.12 | 1.05 | 0.416 | 0.364 | 0.355 | 0.815 (inactive) | -0.307 | 0.128 | 0.865 (inactive) | -0.0836 | -0.0378 (inactive) | 0.806 (inactive) | 0.0436 (inactive) | 1.25 (inactive) | 0.645 (inactive) | 0.499 (inactive) | 1.28 | -0.0371 | 0.331 (inactive) | 0.81
COc1ccc([Si](C)(C)[C@@H]2[C@@H](CC(=O)N3CCC[C@H]3CO)O[C@]3(C(=O)N(Cc4ccc(I)cc4)c4ccccc43)[C@H]2C)cc1 | 2.59 | -2.95 | -2.58 | -4.35 | 2.47 | 1.67 (inactive) | -1.04 | -0.818 | -2.59 (inactive) | -1.37 | -1.91 (inactive) | -2.56 (inactive) | 0.413 (inactive) | -0.289 (inactive) | 1.66 (inactive) | 0.78 (inactive) | -2.59 | 0.0368 | 0.564 (inactive) | 0.534
C=C(/C(=C/C[C@H](OC(=O)c1ccncc1)c1cccc(OCCO)c1)c1cc(C(=O)OC)ccc1OC)C(C)C | 1.7 | -0.712 | -0.026 | 0.566 | 2.15 | 0.746 (inactive) | 0.0166 | 0.343 | 2.01 (inactive) | 0.731 | -0.177 (inactive) | 1.8 (inactive) | -0.494 (inactive) | -1.06 (inactive) | 1.17 (inactive) | 0.196 (inactive) | 0.987 | -0.153 | 0.236 (inactive) | 0.256
CCCCCN1CC=CC23O[C@@H]4/C=C\CCC(C)OC(=O)C4[C@H]2C(=O)N(CCO)[C@@H]3C1=O (stereo not given in full) | 2.4 | 0.277 | 2.91 | -0.245 | 0.419 | 1.74 (inactive) | 0.791 | 1.17 | 0.095 (inactive) | 0.355 | -0.734 (inactive) | 1.32 (inactive) | 0.0255 (inactive) | 0.121 (inactive) | 1.34 (inactive) | 1.11 (inactive) | 1.22 | 0.272 | 0.642 (inactive) | -0.927
